Assay outcomes from PubChem.
FBPA Giardia inh = Giardia lamblia aldolase inhibition; AID 2451; purified Giardia FBPA; Potency, µM (titrated, usually from 59.6 µM), inactives show at the highest dose activity, negative = inhibition, hits mostly inhibitors; hit rate 0.71% among 290,000; A8B2U2; further: potency means the concentration at half of the fitted maximal effect; on the % scale 0 is the no-effect control and ±100 the full control effect; nearly all actives have a fitted effect of over 55% in size
Target sequence (A8B2U2 whole entry, looked up): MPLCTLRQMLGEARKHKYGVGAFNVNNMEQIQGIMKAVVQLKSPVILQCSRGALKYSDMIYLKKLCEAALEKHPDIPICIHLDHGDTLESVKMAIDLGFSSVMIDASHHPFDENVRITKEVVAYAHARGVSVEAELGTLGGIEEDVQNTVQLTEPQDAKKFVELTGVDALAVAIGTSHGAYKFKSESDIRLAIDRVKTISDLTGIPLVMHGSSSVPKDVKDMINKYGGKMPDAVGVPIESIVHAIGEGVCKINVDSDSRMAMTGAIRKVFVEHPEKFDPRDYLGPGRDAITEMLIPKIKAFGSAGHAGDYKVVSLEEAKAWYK
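Giardia FBPA (40 nM reagent) was preincubated 10 min at RT with compound (up to 57.5 uM final), then substrate plus GAPDH/TPI/NAD/arsenate coupling system with diaphorase/resazurin was added; resorufin fluorescence (525/598 nm) was read after 20 min.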
LmPK inh = LmPK (Leishmania mexicana) enzyme inhibition; Q27686; purified LmPK, Kinase-Glo ATP luminescence, 1 h; Potency, µM (top dose mostly 57.5 µM), inactives show at the highest dose activity change, negative = inhibition, most hits filed as inhibitors; hit rate 0.37% among 290,000; further: potency means the concentration at half of the fitted maximal effect; on the % scale 0 is the no-effect control and ±100 the full control effect
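Purified LmPK (0.1 nM) with 0.5 mM PEP and 0.1 mM ADP in imidazole buffer pH 7.2 with MgCl2/KCl, 1 h at room temperature. ATP formed was read by luciferase luminescence and normalized to no-enzyme and uninhibited controls.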
CHX counter = counter-screen hit for Shiga toxin inhibitors, cycloheximide; cell reporter, cycloheximide protein synthesis inhibition counterscreen; max response, %; hit rate 12% among 300,000; in the data active means max response mostly above about 13%, no sharp cut-off; inactive means mostly below about 14%; further: read at 38.3 µM for the half of the compounds with a filed dose; 0% is about no effect
Sm TGR block = blocks Schistosoma mansoni thioredoxin glutathione reductase | Q962Y6 | purified TGR, DTNB reduction, TNB absorbance 405 nm | Potency, µM (titrated, usually from 114 µM), inactives show top-dose activity change, negative = inhibition, hits mostly inhibitors | hit rate 3% among 360,000; further: potency means the concentration at half of the fitted maximal effect; on the % scale 0 is the no-effect control and ±100 the full control effect; nearly all actives have a fitted effect of over 60% in size
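Kinetic colorimetric format: TGR-catalysed, NADPH-driven DTNB reduction monitored via TNB absorbance. Enzyme dispensed at 20 nM; compound exposure 15 min at room temperature before reaction start.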
TbPYK inhibitor = T. brucei pyruvate kinase inhibition; Q57TT1; TbPYK enzyme, Kinase-Glo Plus ATP luminescence, 45 min; Potency, µM (titrated, usually from 76.8 µM), inactives show at the highest dose activity, negative = inhibition, actives largely listed as inhibitors; hit rate 0.12% among 410,000; AID 624173; further: potency means the concentration at half of the fitted maximal effect; on the % scale 0 is the no-effect control and ±100 the full control effect; nearly all actives have a fitted effect of over 50% in size
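TbPYK + substrate in 50 mM TEA pH 7.2, 100 mM KCl, 10 mM MgCl2, 0.05% BSA, 0.01% Tween-20; cpd pinned; ADP 130 uM final; 45 min RT; Kinase-Glo Plus 10 min; luminescence endpoint.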
Shiga toxin inh = inhibitors of Shiga toxin in Vero cells. hit rate 9.2% among 290,000. Vero cells, Shiga toxin protein synthesis inhibition reporter. inhibition, % at 38.7 µM; in the data active means inhibition mostly above about 28%, no sharp cut-off; inactive means mostly below about 43%; further: 0% is about no effect
The depositor's hits bear a star; ? = inconclusive; nt = no result shown; [ ] = another dose, or the depositor's remark. The sample as a whole holds a higher share of hits than the screen did. Unless noted, the call rests on the fitted dose curve; in most records, active means well fitted curve in the direction sought with a large enough effect; inconclusive means small, poorly fitted or top-dose-only effect, or another doubt; inactive means no such curve, though single readings can be large; an effect the other way counts as inactive or inconclusive.

SMILES | FBPA Giardia inh | LmPK inh | CHX counter | Sm TGR block | TbPYK inhibitor | Shiga toxin inh
N#Cc1nc(COc2ccc(Cl)cc2Cl)oc1N1CCN(c2ccccc2)CC1 | -2% | 5% | 9 | ? | 2% | -4
O=C(N/N=C/c1ccc(OC(=O)c2ccc3c(c2)OCO3)cc1)c1cncc(Br)c1 | -1% | 1% | -2 | -9% | -3% | -9
O=C(O)CNC(=O)C1COc2ccccc2O1 (stereo not drawn) | 7% | 0% | -3 | 0% | 2% | -14
COCC(C)OC(=O)/C(C#N)=C\c1coc2ccc(C)cc2c1=O (stereo not drawn) | 3% | -1% | 7 | 18µM* | ? | 14
O=C(Nc1nnc(C2CCCO2)s1)c1cccs1 (stereo not drawn) | 4% | -19% | 17* | 0% | -12% | 19
CCCNS(=O)(=O)c1ccc(NC(=O)c2ccccn2)cc1 | -5% | ? | 29 | 4% | -20% | 92*
CCC1=NNc2cccc3c(OC)ccc1c23 | ? | ? | -5 | 10µM* | nt | -13
CN1CCN(/N=C/c2nc(-c3ccccc3)n3ccccc23)CC1 | ? | -6% | 3 | ? | -7% | 41*
CN(C)c1ccc(/C=N/N=C/c2ccccc2O)cc1 | -9% | -8% | 76* | 6% | -15% | 171*
CCNS(=O)(=O)c1ccc2nc(NC(=O)c3cccnc3)sc2c1 | 4% | -4% | 33* | 3% | -1% | 84*
COC(=O)c1cccc(NC(=S)NC(C)C)c1 | -4% | -3% | 4 | -16% | -1% | -3
O=C(NCc1ccccc1)c1cc2ccccc2o1 | 0% | -19% | 22* | 8% | 0% | 66
Cc1ccccc1-c1nc(SCC(=O)NCc2ccc(F)cc2)c2c(=O)n(C)c(=O)n(C)c2n1 | nt | nt | nt | -27% | -3% | nt
O=C(Nc1ccccc1)c1ccc2c(c1)OCCO2 | -2% | 14µM* | 41* | 2% | -17% | 70*
COc1ccnc2c1c(=O)n(Cc1ccc(Cl)cc1Cl)c(=O)n2C | 12% | -5% | -3 | -1% | -2% | -7
CSc1ncccc1C(=O)Nc1nc2ccc(S(C)(=O)=O)cc2s1 | 1% | -3% | 15 | -1% | 1% | 35
Cc1ccc(N(CC(=O)NCC2CCCO2)C(=O)CCC(=O)Nc2ccccn2)cc1C (stereo not drawn) | 1% | -2% | 7 | 79µM* | 0% | 8
COc1cccc(C=Nc2ccccc2C#N)c1O | 6% | 14µM* | -2 | 1% | -14% | -2
C[C@@H]1OC2C3=C(C(=O)[C@H]4O[C@@H]4[C@H]3O)[C@@H]1[C@H]1[C@H](C)OC=C3[C@H](O)[C@H]4O[C@H]4/C(=N\OCc4ccccc4)[C@@]321 | -4%[12.9 µM] | nt | nt | nt | nt | nt
COc1ccc(Br)cc1CNC(=O)c1cnc2sc(N3CCCC3)nn2c1=O | nt | nt | nt | 0% | 7% | nt
Cn1cccc1-c1cc(C(=O)N/N=C/c2ccc(F)cc2)[nH]n1 | 5% | 0% | 12 | -32% | -6% | 15
COc1ccc2nc(NC(=O)c3cccnc3SC)sc2c1 | -2% | -21% | 61* | -16% | 1% | 35*
CCOc1ccc(NC(=S)N(CC)Cc2ccccc2)cc1 | 1% | 2% | 32* | 1% | nt | 34
CCc1nnc2c3ccccc3nc(Nc3ccc(F)c(Cl)c3)n12 | nt | nt | nt | 8% | 0% | nt
CCN(CC)C1CCN(C(=O)c2cc(COc3ccccc3SC)on2)C1 (stereo not drawn) | 9% | 4% | 0 | -10% | -11% | -4
Cc1ccc(OCCCCn2cnc3ccccc32)cc1 | -24% | 14%[11.5 µM] | 40* | -1% | 1% | 88*
Cn1c(SCC(=O)c2ccccc2)nnc1-c1cccs1 | 3% | 1% | 25* | ? | -18% | 86*
Cc1c(O)ccc(-c2n[nH]c(C(=O)O)c2-c2nc3ccccc3s2)c1O | 0% | 4% | 23* | 9% | -10% | 59*
CC1=C(C(=O)N2CCN(c3cccc(Cl)c3)CC2)C2(CCCCC2)OC1=O | nt | nt | nt | -16% | -4% | nt
